Test results: PubChem BioAssay
Active and inactive are the calls of the source.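 Rule for the calls, unless noted: active = inhibition of the reporter signal at or above 50%; inactive = inhibition below 50%.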

Experiment: inhibitors of Sendai virus-induced IRF3 signaling, primary screen, TLR/RLR signaling modifier project, cell-based, Sendai virus stimulus, luciferase, 10K MLSCN set (AID 602276;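 active = inhibition at or above 50% at 10 µM; inactive = inhibition below 50%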;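 note: firefly luciferase from ISG56 promoter only with Renilla not read in this screen; 0% = Sendai virus plus DMSO and 100% = medium plus DMSO without virus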)
Conditions: HEK293 RL24 IRF3 luciferase reporter, at 10 µM, stronger effect = higher value

SMILES	inhibition
C#CCOC(=O)C1C2C=CC(C2)C1C(=O)O (centres undefined)	4.82% (inactive)
Cc1nc2ncnn2c(N2CCC(C(=O)NCC3CCCO3)CC2)c1Cc1ccccc1 (centres undefined)	8.8% (inactive)
CCC(=O)Nc1nn(C)c2nc3c(C)cccc3cc12	-2.08% (inactive)
Cc1cc(NC(=O)C(C)(C)C)no1	16.1% (inactive)
CCN(CC(=O)Nc1ccc2c(c1)CCC2)Cc1nc2ccccc2c(=O)[nH]1	13.7% (inactive)
Cc1ccc(S(=O)(=O)NCC(=O)OCC(=O)Nc2ncc(Cl)cc2Cl)cc1	17.2% (inactive)
O=C(CN1C(=O)c2ccccc2C1=O)Nc1ccc(S(=O)(=O)NCC2CCCO2)cc1 (centres undefined)	-1.96% (inactive)
Cc1cc(C)nc(SCc2nnc(SCC(=O)Nc3ncc(C)s3)n2Cc2ccco2)n1	8.75% (inactive)
COc1ccc(C(C)NC(=O)c2ccoc2C)cc1OC (centres undefined)	14.4% (inactive)
Cc1nc(C)n(C(C)CC(=O)O)n1 (centres undefined)	5.03% (inactive)
Cc1cccc(N(CC(=O)N2CCCC2)S(=O)(=O)c2ccccc2)c1C	-11.4% (inactive)
CCC1(C)Cc2c(sc3nc(SCC(=O)O)[nH]c(=O)c23)CO1 (centres undefined)	1.92% (inactive)
Cc1cc(NC(=O)CSc2nc(C3CC3)nc3sc4c(c23)CCC(C)C4)no1 (centres undefined)	-13.4% (inactive)
CCN(CC)C(c1ccc(C)cc1)c1nnnn1C1CCCCC1 (centres undefined)	16.7% (inactive)
COc1ccc(NC(=O)CSc2nc(C)cc(C(F)(F)F)n2)cc1	14.9% (inactive)
CC1CN(C(=O)CSc2ncnc3sccc23)CC(C)O1 (centres undefined)	10.7% (inactive)
CC1CCCC(C)N1CCNC(=O)C1CCN(S(=O)(=O)N2CCCCC2)CC1 (centres undefined)	-6.08% (inactive)
COc1ccc(C(=O)Nc2ccc(Cl)c(Cl)c2)c(OC)n1	-13.7% (inactive)
CC(C)(C)c1ccc(C(=O)N2CCC(C(=O)NCc3ccncc3)CC2)cc1	-14.5% (inactive)
CCc1nnc(NC(=O)CSc2nc(-c3ccc(OC)cc3)ns2)s1	-36.8% (inactive)
COC(=O)c1ccc(NC(=O)C2C3CCC(C3)C2C(=O)O)cc1 (centres undefined)	-12.2% (inactive)
c1ccc(-c2nc3cnccn3c2Nc2ccc3c(c2)OCCO3)cc1	8.91% (inactive)
CCOCC(O)CS(=O)Cc1ccccc1 (centres undefined)	8.68% (inactive)
Cc1ccc(OCC(O)Cn2c(NCCc3ccccc3)nc3c2c(=O)[nH]c(=O)n3C)cc1 (centres undefined)	-0.0675% (inactive)

Experiment: inhibitors of poly I:C-induced TLR3 signaling, primary screen, cell-based, poly I:C stimulus, luciferase, 10K MLSCN set (AID 602277)
Conditions: HEK293-TLR3 RL24 IRF3 luciferase reporter, at 10 µM, stronger effect = higher value

SMILES	inhibition
CCOC(=O)N1CCN(C(=O)CN(Cc2ccccc2)S(=O)(=O)c2ccc(OC)c(C)c2)CC1	1.48% (inactive)
COC(=O)c1ccc(COC(=O)c2c(C)nn(Cc3ccccc3Cl)c2Cl)o1	19.2% (inactive)
O=C(Nc1cccnc1)c1cc2c(ccc3ccccc32)o1	-135% (inactive)
Clc1ccc(OCc2nnc(SCCN3CCCCC3)n2Cc2ccco2)cc1	13.8% (inactive)
O=C(/C=C/N1CCOCC1)c1ccc(-c2ccccc2)cc1	-53.1% (inactive)
COc1cccc(N2C(=O)N(c3ccccc3Cl)C3CS(=O)(=O)CC32)c1 (centres undefined)	20% (inactive)
O=C(NCc1cccs1)c1cc2c(s1)CS(=O)(=O)C2	87% (active)
CC(C)CC(c1nnnn1C(C)(C)C)N1CCN(C2CCCC2)CC1 (centres undefined)	13.5% (inactive)
Cc1cc(C(=O)COC(=O)CCc2nc3ccccc3s2)c(C)n1C	7.6% (inactive)
Cc1cc(C)n2nc(SCC(=O)N(C)Cc3ccccc3)nc2n1	-9.42% (inactive)
CCCCCCC(c1c(C)n(C)n(-c2ccccc2)c1=O)c1c(C)n(C)n(-c2ccccc2)c1=O	7.24% (inactive)
c1ccc2c(-c3nc(-c4ccncc4)no3)cccc2c1	-43.8% (inactive)
CNC(=O)c1ccc2nc(NC(C)=O)sc2c1	-21.9% (inactive)
O=C(c1ccccc1)c1ccc(N2CCNCC2)cc1	-73.5% (inactive)
N#Cc1c(-c2ccc3c(c2)OCO3)csc1N	-84.4% (inactive)
Cc1ccc(Cn2c(SCC(N)=O)nc3c2c(=O)n(C)c(=O)n3C)cc1	2.84% (inactive)
C#CCOC(=O)C1C2C=CC(C2)C1C(=O)O (centres undefined)	0.62% (inactive)
Cc1nc2ncnn2c(N2CCC(C(=O)NCC3CCCO3)CC2)c1Cc1ccccc1 (centres undefined)	19.2% (inactive)
CCC(=O)Nc1nn(C)c2nc3c(C)cccc3cc12	-4.15% (inactive)
Cc1cc(NC(=O)C(C)(C)C)no1	20.8% (inactive)

SMILES	inhibition
CCN(CC(=O)Nc1ccc2c(c1)CCC2)Cc1nc2ccccc2c(=O)[nH]1	14.8% (inactive)
Cc1ccc(S(=O)(=O)NCC(=O)OCC(=O)Nc2ncc(Cl)cc2Cl)cc1	25.7% (inactive)
O=C(CN1C(=O)c2ccccc2C1=O)Nc1ccc(S(=O)(=O)NCC2CCCO2)cc1 (centres undefined)	98.2% (active)
Cc1cc(C)nc(SCc2nnc(SCC(=O)Nc3ncc(C)s3)n2Cc2ccco2)n1	11.7% (inactive)
COc1ccc(C(C)NC(=O)c2ccoc2C)cc1OC (centres undefined)	19.8% (inactive)
Cc1nc(C)n(C(C)CC(=O)O)n1 (centres undefined)	7.13% (inactive)
Cc1cccc(N(CC(=O)N2CCCC2)S(=O)(=O)c2ccccc2)c1C	-6.79% (inactive)
CCC1(C)Cc2c(sc3nc(SCC(=O)O)[nH]c(=O)c23)CO1 (centres undefined)	7.26% (inactive)
Cc1cc(NC(=O)CSc2nc(C3CC3)nc3sc4c(c23)CCC(C)C4)no1 (centres undefined)	-24.3% (inactive)
CCN(CC)C(c1ccc(C)cc1)c1nnnn1C1CCCCC1 (centres undefined)	25.8% (inactive)
COc1ccc(NC(=O)CSc2nc(C)cc(C(F)(F)F)n2)cc1	18.5% (inactive)
CC1CN(C(=O)CSc2ncnc3sccc23)CC(C)O1 (centres undefined)	11% (inactive)
CC1CCCC(C)N1CCNC(=O)C1CCN(S(=O)(=O)N2CCCCC2)CC1 (centres undefined)	-0.147% (inactive)
COc1ccc(C(=O)Nc2ccc(Cl)c(Cl)c2)c(OC)n1	-67% (inactive)
CC(C)(C)c1ccc(C(=O)N2CCC(C(=O)NCc3ccncc3)CC2)cc1	-39% (inactive)
CCc1nnc(NC(=O)CSc2nc(-c3ccc(OC)cc3)ns2)s1	-50.2% (inactive)
COC(=O)c1ccc(NC(=O)C2C3CCC(C3)C2C(=O)O)cc1 (centres undefined)	-15.9% (inactive)
c1ccc(-c2nc3cnccn3c2Nc2ccc3c(c2)OCCO3)cc1	11.5% (inactive)
CCOCC(O)CS(=O)Cc1ccccc1 (centres undefined)	14.1% (inactive)
Cc1ccc(OCC(O)Cn2c(NCCc3ccccc3)nc3c2c(=O)[nH]c(=O)n3C)cc1 (centres undefined)	1.64% (inactive)
